Reference: PubChem BioAssay AID940 (Emory University Molecular Libraries Screening Center, 2007)
Where “and” joins values, the source holds several entries; their conditions need not be identical. Equal values may be shown once. Screen size: about 260,000 compounds; about 2,200 (0.85%) were called active. The sample as a whole holds a higher share of actives than the screen did. A number with no mark means an inactive call.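 How the source made its calls: active means compounds whose cAMP rise, as percent of the full-agonist control response, exceeds 60; inactive means the rest.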

Each molecule was assayed against Prostaglandin E2 receptor EP2 subtype (Homo sapiens) (UniProt P43116) (assay: modulation of human EP2 prostaglandin signaling – cell-based, HTRF cAMP, PGE2 stimulation, primary screen (AID 940;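 further: rat C6 glioma line stably carrying human EP2 under a CMV promoter; the protocol text gives 20 µM as final concentration; 100% = response of wells given 1 µM PGE2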)). Conditions: EP2-expressing cells, cAMP HTRF FRET, PGE2 co-stimulation; at 25 µM; stronger effect = higher value.
Sequence of Prostaglandin E2 receptor EP2 subtype (Homo sapiens) (P43116 whole entry, looked up): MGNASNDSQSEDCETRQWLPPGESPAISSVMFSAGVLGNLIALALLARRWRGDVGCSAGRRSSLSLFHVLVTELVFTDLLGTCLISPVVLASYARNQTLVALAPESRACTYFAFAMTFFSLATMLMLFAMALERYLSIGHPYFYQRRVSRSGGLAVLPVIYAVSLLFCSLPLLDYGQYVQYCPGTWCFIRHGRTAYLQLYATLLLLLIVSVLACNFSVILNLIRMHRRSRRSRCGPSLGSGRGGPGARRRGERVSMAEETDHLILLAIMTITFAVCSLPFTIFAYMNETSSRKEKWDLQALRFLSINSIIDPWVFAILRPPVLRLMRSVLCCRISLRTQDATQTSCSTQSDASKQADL

Row | Compound | induction
1 | CCCCOc1ccc(-c2nnc(-c3ccco3)o2)cc1 | 66.9% (active)
2 | CCCC(=O)Nc1ncnc2c1ncn2C1O[C@@H]2COP(=O)(O)O[C@H]2[C@H]1OC(=O)CCC (stereo partly drawn) | 107% (active)
3 | CC(C)[C@H](Cn1nc(-c2cccs2)ccc1=O)NC(=O)Cn1cnc2ccccc2c1=O | -6.72%
4 | CCCc1cc(-c2n[nH]c(=S)n2CC)c2ccccc2n1 | 20.9%
5 | COCCNc1nnc(-c2ccccn2)s1 | -12.4%
6 | O=C(COC(=O)c1ccccc1)Nc1ccccc1Sc1ccccc1 | 68.5% (active)
7 | Cc1ccccc1C(=O)Nc1ccccc1Sc1ccccc1 | 73.8% (active)
8 | CCCC(NC(=O)c1cnc(SC)nc1)c1cccs1 (stereo not drawn) | -29.9%
9 | COc1ccccc1Cc1nnc(NC(=O)c2cnc(SC)nc2)s1 | -0.63%
10 | CCC1(CC)Cc2ccccc2-c2nc3ccccc3c(=O)n21 | 22.9%
11 | C=CCNc1nc(-c2sc(NC(=O)c3ccccc3)nc2C)cs1 | -131%
12 | CCn1c(COc2ccc(OC)cc2)nnc1SC(C)C(=O)Nc1ccccc1C (stereo not drawn) | 28.9%
13 | COc1ccc2cc(C#N)c(SCC(=O)Nc3ccccc3Br)nc2c1 | 66.9% (active)
14 | C=C(C)CC(Nc1ccc(C)cc1)c1ccco1 (stereo not drawn) | 61.3% (active)
15 | CC1CCN(c2nc3c(c(=O)[nH]2)CCN(Cc2cn(CC(=O)O)c4ccccc24)C3)CC1 | -3.4%
16 | Cc1cc(C)nc(Nc2cc([N+](=O)[O-])ccc2C)n1 | -8.66%
17 | O=C(COC(=O)c1cccc(Br)c1)Nc1cccc2c1C(=O)c1ccccc1C2=O | -14.5%
18 | Cc1sc2ncnc(Sc3nc4ccccc4s3)c2c1C | 17.8%
19 | CC(=O)c1ccc(S(=O)(=O)N2CCC(n3c(C)nc4cc(F)ccc43)CC2)cc1 | -40.5%
20 | CCn1cc(S(=O)(=O)N2CCC(CCc3ccc(C(=O)O)cc3)CC2)c(C)n1 | -33.1%
21 | Cc1ccc2nc(NC(=O)c3c(O)c4cccc5c4n(c3=O)CC5)sc2c1 | -11.9%
22 | O=C(CCSc1nc(-c2ccc3c(c2)OCO3)cc(C(F)(F)F)n1)NCc1ccncc1 | -33.7%
23 | Cc1cc(=O)[nH]c(SCC(N)=O)c1C#N | 24.2%
24 | COc1ccc(C2CC(c3cccs3)=Nc3ccccc3S2)cc1OC (stereo not drawn) | 61.9% (active)
25 | COc1cc(C#N)ccc1OCc1nc(-c2ccccc2)no1 | -64.5%

Row | Compound | induction
26 | COC(=O)c1ccc(S(=O)(=O)N(CCO)Cc2ccccc2)n1C | -22.6%
27 | Cc1ccc(-n2c(SCC(=O)Nc3ccc4c(c3)OCO4)nnc2-c2ccccn2)cc1 | 4.01%
28 | CCc1cc(N2C3CCC2CC(O)(c2ccco2)C3)n2nc3nc(C)cc(C)c3c2n1 (stereo not drawn) | 13.8%
29 | CCN(CC)C(=O)CSc1nc2c(C)c(C)ccc2cc1C#N | 27.6%
30 | O=P(O)(CP(=O)(c1ccccc1)c1ccccc1)c1ccccc1O | -5.29%
31 | Cc1cccc(Cn2c(SCCO)nc3c2c(=O)n(C)c(=O)n3C)c1 | 25.1%
32 | Cc1ccc(C(=O)c2c(NC(=O)c3ccncc3)sc3c2CCCC3)cc1 | 68.7% (active)
33 | FC(F)(F)c1cccc(-c2cc3ccccc3nc2N2CCCC2)c1 | 65.5% (active)
34 | COCCNCC(=O)N1CCc2ccccc21 | 10.7%
35 | COc1ccc(C2CC(c3cccs3)=NN2c2ccc(F)cc2)cc1OC (stereo not drawn) | 13.2%
36 | COc1ccc(C(=O)N2CC3(C)CC2CC(C)(C)C3)cc1OC (stereo not drawn) | -6.8%
37 | Cc1ccc(C)c(NC(=O)c2ccc3nccnc3c2)c1 | -54%
38 | CCOC(=O)c1nnn(-c2nonc2OC)c1-c1ccccc1 | 11.4%
39 | CCC(c1nnnn1C1CCCC1)N(Cc1cccs1)Cc1cc2cccc(C)c2[nH]c1=O (stereo not drawn) | 46.6%
40 | Cn1c(C(=O)O)ccc1S(=O)(=O)N(Cc1ccccc1)Cc1ccccc1 | 21.3%
41 | Cc1ccc(-c2nsc3c(SCC(=O)N(C)C4CCCCC4)ncnc23)cc1 | 34.6%
42 | O=C(c1cc2sccc2n1Cc1ccc(F)cc1)N1CCc2ccccc21 | 63% (active)
43 | CCN1CCCC1CN(Cc1cc2cc(OC)c(OC)cc2[nH]c1=O)C(=O)Nc1ccccc1Cl (stereo not drawn) | -41.6%
44 | Cc1cc2c(s1)c1cnn(CC(=O)NC(C)C)c(=O)c1n2C | -39.8%
45 | Cc1ccc(Cn2c3ccccc3n3c(SCC(=O)N4CCc5ccccc54)nnc23)cc1 | -8.29%
46 | CC(c1ccccc1)n1c(Br)nc2c1c(=O)n(C)c(=O)n2C (stereo not drawn) | -1.23%
47 | Cc1ccccc1CN1CCC(N2CCCCC2)CC1 | -20.6%
48 | CC(C)c1nc(N2CCOCC2)c(C#N)c2c1COC(C)(C)C2 | -103%
49 | CCOc1ccc(-c2nnc(-c3ccco3)o2)cc1 | -1.22%
50 | N#Cc1c(-c2ccc(F)cc2)cc(C2CC2)nc1SCC(=O)c1cccs1 | 63% (active)

Row | Compound | induction
51 | O=C(/C=C/c1ccccc1)N/C(=C/c1ccccc1)C(=O)Nc1ccccc1O | -4.9%
52 | CCc1ccc2[nH]c(=O)c(CN(Cc3ccc(F)cc3)Cc3nnnn3C(C)(C)C)cc2c1 | 62.5% (active)
53 | COc1ccc(NCc2nnc(SCC(=O)Nc3ccccc3OC)n2C)cc1 | -42.3%
54 | COC(=O)c1c(NC(=O)C(C)C)sc(C(=O)Nc2cc(C)ccc2C)c1C | 62% (active)
55 | COc1ccc2[nH]c(=O)c(CN(CCCO)C(=S)NCCCN(C)C)cc2c1 | -11.3%
56 | COc1cccc(C2(NC(=O)c3cccc(N4CCCCS4(=O)=O)c3)CCCC2)c1 | -5.04%
57 | O=c1c2ccccc2c(-c2ccc(F)cc2)nn1-c1ccc(C(F)(F)F)cc1 | 47%
58 | COc1cc(OC)cc(OCC(O)Cn2c(C)nc3ccccc32)c1 (stereo not drawn) | -45%
59 | COc1ccc(S(=O)(=O)NCc2ccc3c(c2)OCO3)c(Cl)c1Cl | -0.88%
60 | Cc1nn2c(NCc3cccnc3)c3c(nc2c1-c1cccs1)CCC3 | -40.8%
61 | COc1ccc(CSc2nc(N3CCOCC3)c3c(c2C#N)CC(C)(C)OC3)cc1 | 37.4%
62 | O=C(Nc1ccccc1N1CCN(C(=O)c2ccccc2)CC1)c1ccc2c(c1)OCO2 | -6.37%
63 | Cc1ccc(Nc2cc(C)nc3c(C)ccc([N+](=O)[O-])c23)cc1 | 66.4% (active)
64 | N#Cc1c(NC(=O)CSc2nc3ccccc3c(=O)n2Cc2ccco2)sc2c1CCCC2 | -3.51%
65 | CC(=O)NCC(O)c1ccc([N+](=O)[O-])cc1 (stereo not drawn) | 1.39%
66 | COc1ccc(-c2csc(N3N=C(C)CC3=O)n2)cc1 | -82.9%
67 | CCNC(=O)c1c(O)c2cccc3c2n(c1=O)CC3 | 60.8% (active)
68 | COC(=O)c1sccc1NC(=O)CCC1CCCC1 | 11.9%
69 | NNC(=O)COc1ccc(C2SCCS2)cc1 | -9.97%
70 | COc1cccc(-c2ccc(NS(=O)(=O)c3ccc4c(c3)CCC(=O)N4)cc2)c1 | -97.5%
71 | COc1ccc(C2(C(=O)N3CCC(n4cnc5cccnc54)CC3)CCCC2)cc1 | 11.4%
72 | C=CCNC(=O)[C@H]1C=CCN1S(=O)(=O)c1ccc(F)cc1 | -8.27%
73 | CC(C)(C)c1nn(-c2ccc(F)cc2)c2[nH]c(=O)c(CNCCc3ccncc3)cc12 | -25.4%
74 | NC(=O)CNC(=O)C1CCCN(c2ncccn2)C1 (stereo not drawn) | 14.7%
75 | Cc1ccc(/C=N/NC(=O)CSc2ccccn2)o1 | -4.32%

Row | Compound | induction
76 | O=[N+]([O-])c1ccc(Sc2nc3c(c(C(F)(F)F)n2)CCCC3)nc1 | 34.3%
77 | Cc1cccc(Cn2c(N3CCN(c4ccccc4)CC3)nc3c2c(=O)n(C)c(=O)n3C)c1 | 67.6% (active)
78 | CCCNc1ncnc2sc(C)c(C)c12 | 17.6%
79 | CC(C)(C)OC(=O)N1CCC[C@H]1C(=O)c1nc2ccccc2s1 | 19.4%
80 | CCN(CC)c1nc2c(c(=O)n(C)c(=O)n2C)n1Cc1ccc(C)cc1 | -126%
81 | COc1cccc(CN2CCC(C(=O)NC(C)(C)C)CC2)c1O | -12.3%
82 | CCc1nc(C)ccc1OCC(=O)N(CC)CC | 8.52%
83 | CN(C(=O)Cc1ccccc1F)c1nc2c(s1)CCc1occc1-2 | -25.4%
84 | COc1ccc(-c2nc(SCC(=O)O)n[nH]2)cc1 | -21.9%
85 | CCOC(=O)c1c(-c2ccc(C)cc2C)csc1NC(=O)CSc1nnnn1C | 63.5% (active)
86 | CCCC(=O)Nc1ccc(Cl)c(NC(=O)c2ccc(Br)o2)c1 | 6.2%
87 | Nc1nonc1-c1nc2ccccc2n1Cc1ccc(F)cc1 | 28.5%
88 | CCOC(=O)C(C)n1nc(-c2ccccc2)c2ccccc2c1=O (stereo not drawn) | 49.3%
89 | COc1ccc(CN(Cc2cc3c(cc2OC)OCO3)CC2CCCO2)c(OC)c1 (stereo not drawn) | -3.15%
90 | O=C(Nc1ccccc1N1CCCCC1)c1cccc(F)c1 | 66.7% (active)
91 | Cc1ccccc1OCCCC(=O)Nc1nnc(C2CCCCC2)s1 | -40.5%
92 | CCCc1cc(-c2n[nH]c(=S)n2Cc2ccccc2)cs1 | 87.8% (active)
93 | CSc1nc2nc(-c3cccc(C(F)(F)F)c3)ccn2n1 | 27.7%
94 | CN1CC(c2ccccc2)C2(CCN(Cc3ccccc3)CC2)C1 (stereo not drawn) | -9.74%
95 | COC(=O)c1c(NC(=O)C2CC2)sc(C(=O)Nc2cc(C)ccc2C)c1C | -75.5%
96 | Cc1ccc(C(=O)OC2CCCN(C)C2)cc1 (stereo not drawn) | 11.9% and -29.7%
97 | Cc1cc(-c2cncnc2C2CCCN(CC(=O)Nc3cc(C)on3)C2)on1 (stereo not drawn) | 0.23%
98 | CC(C)Cc1nc(Cl)c(C#N)c2c1CCC2 | 6.62%
